{
  "source": "PubChem BioAssay (EPA / NIEHS)",
  "note": "Results filed as inconclusive are left out. A structure can be active in one record and inactive in another. Activity calls are given as the source filed them. How the source made its calls: active means hit-call score of the fitted dose curve at least 0.9, where 1 is the maximum; inconclusive means response in the unintended direction; inactive means score below 0.9.",
  "data": [
    {"test_system": "not listed separately", "assay": "TOX21_p53_BLA_p3_viability: Viability Assessment in the Tox21 HCT-116 p53 Agonism Beta-lactamase Assay, Phase 3 (AID 2283593);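 further: cells exposed to compound for 16 h before reading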", "procedure,_shortened": "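HCT116 cells, 4000/well, dosed 5 h after plating by pin transfer (217-fold dilution from DMSO stock) and incubated 16 h at 37C, 5% CO2. Viability read as ATP luminescence with CellTiter-Glo after 30 min at room temperature.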", "values": [
      {"smiles": "C[N+]1(C)[C@@H]2CC[C@H]1CC(OC(=O)c1c[nH]c3ccccc13)C2", "note": "(some centres undefined)", "outcome": "inactive"},
      {"smiles": "FC(F)OC(F)(F)C(F)Cl", "note": "(centres undefined)", "outcome": "inactive"},
      {"smiles": "C[C@]1(O)CC[C@H]2[C@@H]3CCC4=CC(=O)CC[C@]4(C)[C@@]3(F)[C@@H](O)C[C@@]21C", "outcome": "inactive"},
      {"smiles": "CC(N)=S", "outcome": "inactive"},
      {"smiles": "CCSCc1ccccc1OC(=O)NC", "outcome": "inactive"},
      {"smiles": "CNC(C)CC1CCCCC1", "note": "(centres undefined)", "outcome": "inactive"},
      {"smiles": "COC1=CC=C2[C@H]3Cc4ccc(OC)c5c4[C@@]2(CCN3C)[C@H]1O5", "outcome": "inactive"},
      {"smiles": "Cc1cnc[nH]1", "outcome": "inactive"},
      {"smiles": "COc1ccc(C(=O)N2CCCC2=O)cc1", "outcome": "inactive"},
      {"smiles": "CNN", "outcome": "inactive"},
      {"smiles": "Cc1ccc(-c2nc3ccc(C)cn3c2CC(=O)N(C)C)cc1", "outcome": "inactive"},
      {"smiles": "CCBr", "outcome": "inactive"},
      {"smiles": "CCN(CCO)CCn1c(Cc2ccccc2)nc2c1c(=O)n(C)c(=O)n2C", "outcome": "inactive"},
      {"smiles": "CCCCc1ccc(C(=O)O)nc1", "outcome": "inactive"},
      {"smiles": "C=C[C@H]1CN2CC[C@H]1C[C@H]2[C@H](OC(=O)OCC)c1ccnc2ccc(OC)cc12", "outcome": "inactive"},
      {"smiles": "C=C(C#N)CCC#N", "outcome": "inactive"},
      {"smiles": "Brc1c(Br)c(Br)c(Br)c(Br)c1Br", "outcome": "inactive"},
      {"smiles": "C=C(Cl)CSC(=S)N(CC)CC", "outcome": "inactive"},
      {"smiles": "Cc1ccc2c(c1)[C@]13CCCC[C@@H]1[C@H](C2)N(C)CC3", "outcome": "inactive"},
      {"smiles": "Cc1nc(N)nc(N)n1", "outcome": "inactive"},
      {"smiles": "c1ccc(C2CC2)c(OCC2=NCCN2)c1", "outcome": "inactive"},
      {"smiles": "O=C(Cl)c1ccccc1F", "outcome": "inactive"},
      {"smiles": "CC(C)Br", "outcome": "inactive"},
      {"smiles": "O=C(C[C@@H]1NCCC[C@H]1O)Cn1cnc2cc(Br)c(Cl)cc2c1=O", "outcome": "inactive"},
      {"smiles": "C=C1C[C@@H]2[C@H](CC[C@]3(C)C(=O)CC[C@@H]23)[C@@]2(C)C=CC(=O)C=C12", "outcome": "inactive"},
      {"smiles": "C#CC(C)(O)CC", "note": "(centres undefined)", "outcome": "inactive"},
      {"smiles": "Cc1ncc2n1-c1ccc(Cl)cc1C(c1ccccc1F)=NC2", "outcome": "inactive"},
      {"smiles": "Clc1ccc(C(Cl)(Cl)Cl)cc1Cl", "outcome": "inactive"},
      {"smiles": "CC(=O)OC1(c2ccccc2)CCN(CCc2ccccc2)CC1", "outcome": "inactive"},
      {"smiles": "COC(=O)C(Cl)C(=O)OC", "outcome": "inactive"},
      {"smiles": "C[N+](C)(C)CCOC(=O)C(O)(c1ccccc1)c1ccccc1", "outcome": "inactive"},
      {"smiles": "CC(=O)OCC(=O)[C@H]1CC[C@H]2[C@@H]3CC[C@H]4C[C@H](O)CC[C@]4(C)[C@H]3C(=O)C[C@]12C", "outcome": "inactive"}
    ]},
    {"molecular_target": "Cellular tumor antigen p53 (Homo sapiens) (UniProt P04637)", "sequence (P04637 whole entry, looked up)": "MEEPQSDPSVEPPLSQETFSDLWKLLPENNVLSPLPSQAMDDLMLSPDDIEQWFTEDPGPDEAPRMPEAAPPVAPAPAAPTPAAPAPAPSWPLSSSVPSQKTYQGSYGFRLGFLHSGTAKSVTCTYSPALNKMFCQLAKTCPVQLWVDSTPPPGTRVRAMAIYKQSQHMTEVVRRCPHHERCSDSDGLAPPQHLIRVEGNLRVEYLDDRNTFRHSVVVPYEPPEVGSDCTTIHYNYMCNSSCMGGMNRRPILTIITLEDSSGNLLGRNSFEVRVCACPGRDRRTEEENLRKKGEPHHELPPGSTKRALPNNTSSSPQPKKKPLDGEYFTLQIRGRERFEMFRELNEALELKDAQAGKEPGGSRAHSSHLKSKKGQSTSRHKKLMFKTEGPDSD", "assay": "TOX21_p53_BLA_p3_ratio: Tox21 HCT-116 p53 Agonism Beta-lactamase Assay, Ratio, Phase 3 (AID 2283596)", "procedure,_shortened": "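Cells were seeded at 4000/well, rested 5 h at 37C, then dosed with DMSO compound solutions (217-fold dilution) for 16 h. CCF4-AM substrate was loaded for 2 h at room temperature, and the 460/530 nm emission ratio was fitted for gain of signal versus DMSO.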", "values": [
      {"smiles": "CCCCCCCCCCCCCCCCn1cc[n+](C)c1", "AC50": "9.54 µM (active)", "outcome": "inactive"},
      {"smiles": "CCBr", "outcome": "inactive"},
      {"smiles": "C[C@H]1CCC[C@H](O)CCCCCc2cc(O)cc(O)c2C(=O)O1", "AC50": "74.2 µM (active)", "outcome": "inactive"},
      {"smiles": "COc1ccc2c(c1)C13CCCC[C@@H]1C(C2)N(C)CC3", "note": "(some centres undefined)", "outcome": "inactive"},
      {"smiles": "CN1CCCC(=C(c2cccs2)c2cccs2)C1", "outcome": "inactive"},
      {"smiles": "C=C1C[C@@H]2[C@H](CC[C@]3(C)C(=O)CC[C@@H]23)[C@@]2(C)C=CC(=O)C=C12", "outcome": "inactive"},
      {"smiles": "CSSC", "outcome": "inactive"},
      {"smiles": "CC(CCc1ccccc1)NC(C)C(O)c1ccc(O)cc1", "note": "(centres undefined)", "outcome": "inactive"},
      {"smiles": "Clc1cccc(N2CCNCC2)c1", "outcome": "inactive"},
      {"smiles": "C[C@@H]([C@H](O)c1ccccc1)N(C)C", "outcome": "inactive"}
    ]}
  ]
}
